Drawing on PubChem BioAssay AID1347414 (National Center for Advancing Translational Sciences (NCATS), 2020), this text covers Potency for 36 compounds.

Records with an inconclusive call do not appear. Where a call stands in place of a potency, no number is given. The source made the active and inactive calls. Calls come from the whole dose curve; as a rule, active = well fitted inhibition curve with a large enough effect; inconclusive = small, poorly fitted or top-dose-only effect; inactive = no such curve, though single readings can be large or run the other way.
Potency is the fitted concentration of half-maximal effect.

The assay can be described thus: qHTS to identify inhibitors of the type 1 interferon - major histocompatibility complex class I in skeletal muscle: Secondary screen by immunofluorescence. Note: nearly all actives have a fitted effect of over 70% in size. Particulars: C25cl48 myoblasts, IFN-b induced HLA-ABC immunofluorescence, 24 h, Viability; series mostly up to 49.8 µM. The procedure, abridged: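 HLA-ABC immunofluorescence, with nuclear and cell-body stains, was quantified by laser scanning cytometry. Read-out followed 24 h of IFN-beta (4.0 ng/ml) stimulation of C25cl48 human myoblasts with compounds titrated 1:3 over 11 points from 50 uM, with ruxolitinib as inhibitor control.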
For `O=[N+]([O-])c1ccc2c(c1)S(=O)(=O)C=C2`, the Potency is 5.14 µM (active).

For `O=c1[nH]c2cc(Cl)ccc2c(O)c1-c1ccc(Oc2ccccc2)cc1`, the Potency result was “inactive”.

As for `CCCOc1ccc2nc(NC(=O)OC)[nH]c2c1`, the Potency result is “inactive”.

Regarding `C[C@]12CCC(=O)C=C1CC[C@H]1[C@@H]3CC[C@](O)(C(=O)CO)[C@@]3(C)C[C@H](O)[C@@]12F`, the Potency entry was “inactive”.

Take `OCCCNc1cc(-c2ccnc(Nc3cccc(Cl)c3)n2)ccn1`: the Potency result is “inactive”.

As for `CC(C)(C)c1nc(-c2cccc(NS(=O)(=O)c3c(F)cccc3F)c2F)c(-c2ccnc(N)n2)s1`, the Potency entry was “inactive”.

As for `CC(=O)OCC(=O)[C@@]12OC(C)(C)O[C@@H]1C[C@H]1[C@@H]3C[C@H](F)C4=CC(=O)C=C[C@]4(C)[C@@]3(F)[C@@H](O)C[C@@]12C`, the Potency entry is “inactive”.

Take `Cc1cnc(Nc2ccc(N3CCN(C)CC3)cc2)nc1Nc1cccc(S(=O)(=O)NC(C)(C)C)c1`: the Potency is 20.5 µM (active).

Take `NC(=O)c1cnc2[nH]ccc2c1NC1C2CC3C[C@H]1CC(O)(C3)C2` (stereo partly specified): the Potency result is “inactive”.

Take `CC(C)c1cnn2c(NCc3ccccc3)cc(N[C@@H](CO)[C@H](O)CO)nc12`: the Potency result was “inactive”.

Regarding `CC(=O)Nc1ccc([C@H](C)C(=O)Nc2ncc(C(C)C)s2)cc1`, the Potency result was “inactive”.

Consider `COc1cccc2c1C(=O)c1c(O)c3c(c(O)c1C2=O)C[C@@](O)(C(=O)CO)C[C@@H]3O[C@H]1C[C@H](N)[C@H](O)[C@H](C)O1`, for which the Potency entry is “inactive”.

With `CN(c1ncccc1CNc1nc(Nc2ccc3c(c2)CC(=O)N3)ncc1C(F)(F)F)S(C)(=O)=O`, the Potency result was “inactive”.

Consider `O=C1CN2Cc3c(ccc(Cl)c3Cl)N=C2N1`, for which the Potency entry is “inactive”.

`N#CCC1(n2cc(-c3ncnc4[nH]ccc34)cn2)CN(C2CCN(C(=O)c3ccnc(C(F)(F)F)c3F)CC2)C1`: the Potency result is “inactive”.

Consider `CC(C)C[C@H](NC(=O)[C@H](Cc1ccccc1)NC(=O)c1cnccn1)B(O)O`, for which the Potency entry was “inactive”.

As to `CN1CC[C@H](c2c(O)cc(O)c3c(=O)cc(-c4ccccc4Cl)oc23)[C@H](O)C1`, the Potency result was “inactive”.

In the case of `C[C@@]12O[C@@H](C[C@]1(O)CO)n1c3ccccc3c3c4c(c5c6ccccc6n2c5c31)CNC4=O`, the Potency entry is “inactive”.

For the compound `CC[C@@]1(O)C(=O)OCc2c1cc1n(c2=O)Cc2c-1nc1ccccc1c2/C=N/OC(C)(C)C`, the Potency result was “inactive”.

In the case of `C1=C/COCc2cc(ccc2OCCN2CCCC2)Nc2nccc(n2)-c2cccc(c2)COC/1`, the Potency was 11.5 µM (active).

`Cn1ncc2cc(-c3cnc(N)c(Cl)c3N3CCC4(CCNC4=O)CC3)ccc21`: the Potency result was “inactive”.

Consider `COc1ccc(-c2ccc3ncc4c(c3c2)n(-c2ccc(N3CCNCC3)c(C(F)(F)F)c2)c(=O)n4C)cn1`, for which the Potency is 1.02 µM (active).

Turning to `OC1CCC(Oc2cccc3cnc(Nc4ccc5nc[nH]c5c4)nc23)CC1` (stereo unspecified), the Potency result is “inactive”.

For `CC(C)c1c2cc(-c3ccnc(NC4CCC(NC5CCOCC5)CC4)n3)ccc2nn1C` (stereo unspecified), the Potency result is “inactive”.

As to `CC1(C)CC(=O)c2c(C(F)(F)F)nn(-c3ccc(C(N)=O)c(NC4CCC(O)CC4)c3)c2C1` (stereo unspecified), the Potency result was “inactive”.

Regarding `COc1cccc2nc(-c3cccs3)nc(NN3C(=O)C=C(C)C3=O)c12`, the Potency was 16.2 µM (active).

Take `CN(C)c1ccc(C(=O)NCCCCCCC(=O)NO)cc1`: the Potency entry is “inactive”.

Turning to `O=C(/C=C/c1cccc(S(=O)(=O)Nc2ccccc2)c1)NO`, the Potency result was “inactive”.

With `C=C1C(=O)O[C@@H]2[C@H]3O[C@]3(C)CC/C=C(\C)CC[C@@H]12`, the Potency was 11.5 µM (active).

In the case of `NS(=O)(=O)OC[C@@H]1C[C@@H](n2ccc3c(N[C@H]4CCc5ccccc54)ncnc32)C[C@@H]1O`, the Potency entry is “inactive”.

Consider `Cc1cc2c(cc1CC(=O)c1sccc1S(=O)(=O)Nc1onc(C)c1Cl)OCO2`, for which the Potency result is “inactive”.

Regarding `C=C1C(=O)O[C@@H]2[C@H]3O[C@]3(C)CCC=C(C)CC[C@@H]12`, the Potency is 8.14 µM (active).

As to `COc1cccc2c1C(=O)c1c(O)c3c(c(O)c1C2=O)C[C@@](O)(C(=O)CO)C[C@@H]3O[C@H]1C[C@H](N)[C@@H](O)[C@H](C)O1`, the Potency result was “inactive”.

For the compound `Cc1cc(Nc2cc(NC(=O)c3c(Cl)cccc3Cl)ccn2)nc(N)n1`, the Potency result was “inactive”.

As for `C[C@]12C=CC(=O)C=C1CC[C@H]1[C@@H]3C[C@@H](O)[C@](O)(C(=O)CO)[C@@]3(C)C[C@H](O)[C@@]12F`, the Potency result was “inactive”.

For `CC1(COc2ccc3c(c2)ncn3-c2ccc3cccc(N4CCC(N)CC4)c3n2)COC1`, the Potency was 7.26 µM (active).
